This is an account of results in PubChem BioAssay (NCI).

The structures appear in SMILES notation. About 83,000 compounds went through this panel and 20% of them were active in at least one assay; those are over-represented in the sample as a whole.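 Cell lines were cultured in 96-well plates, exposed to a single compound concentration, and assessed for percent growth 48 hours later.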 Values without a mark were called inactive. Activity calls are given as the source filed them. How the source made its calls: active means growth percent below 10; inactive means the rest.

Test systems include NCI-H23 lung; NCI-H226 lung; NCI-H322M lung; HOP-62 NSCLC; NCI-H460 lung; HOP-92 NSCLC; NCI-H522 lung; A549/ATCC NSCLC; 786-0 renal; COLO 205 colon; DU-145 prostate; K-562 leukemia; MALME-3M melanoma; MDA-MB-231 breast; SF-268 CNS; SF-295 CNS; SF-539 CNS; UACC-257 melanoma; M14 melanoma.
Holding throughout (experiment): NCI-60 one-dose screen, 48 h (100 = growth as untreated, 0 = no growth, -100 = all killed)
Conditions in all cases: 10 µM unless noted

In the case of `c1ccc(N2N=C(c3cccc(Nc4ccncc4)c3)CC2c2ccc3c(c2)OCO3)cc1` (configuration not stated), the growth was 61.1% with NCI-H23 lung; 77.7% in the assay on NCI-H226 lung; 42.7% in the assay with NCI-H322M lung; 23.5% with HOP-62 NSCLC; -48.5% (active) in the assay with NCI-H460 lung; 25.6% in the assay with HOP-92 NSCLC. Besides, the growth was 17.9% in the assay with NCI-H522 lung; 21.1% in the assay on A549/ATCC NSCLC; 81% with 786-0 renal; -53% (active) in the assay with COLO 205 colon; 16.4% with DU-145 prostate; 4.94% (active) in the assay on K-562 leukemia. Besides, the growth in the assay with MALME-3M melanoma is -22.6% (active); in the assay on MDA-MB-231 breast, 37.7%; with SF-268 CNS, 29.9%; with SF-295 CNS, -17.1% (active); in the assay with SF-539 CNS, 9.86% (active); in the assay with UACC-257 melanoma, 27.2%. Also, the growth in the assay with M14 melanoma is 93.1%.

In the case of `O=C1/C(=C/c2ccc(O)cc2)COc2ccc(-c3ccccc3)cc21`, the growth is 95.9% in the assay on NCI-H23 lung; 102% in the assay with NCI-H226 lung; 94.1% with NCI-H322M lung; 80.1% in the assay with HOP-62 NSCLC; 66% in the assay on NCI-H460 lung; 84.5% in the assay on HOP-92 NSCLC. In addition, the growth is 84.2% with NCI-H522 lung; 90.4% in the assay with A549/ATCC NSCLC; 21.4% with 786-0 renal; 90.7% in the assay with COLO 205 colon; 59.7% in the assay on DU-145 prostate; 39.3% in the assay with K-562 leukemia. The growth in the assay on MALME-3M melanoma was 116%; in the assay on MDA-MB-231 breast it was 94.6%; with SF-268 CNS, 69.1%; in the assay on SF-295 CNS it was 89.8%; in the assay with SF-539 CNS, 90.7%; with UACC-257 melanoma, 92.7%. For the same compound, the growth in the assay on M14 melanoma is 86.6%.

For the compound `COC(=O)Nc1ccc(NC(=O)OC)cc1`, the growth was 97.6% in the assay on NCI-H23 lung; 96.7% in the assay with NCI-H226 lung; 100% with NCI-H322M lung; 77.7% in the assay on HOP-62 NSCLC; 106% in the assay on NCI-H460 lung; 84.7% in the assay with HOP-92 NSCLC. Also, the growth in the assay with NCI-H522 lung is 73.6%; in the assay on A549/ATCC NSCLC, 69.7%; with 786-0 renal, 93.3%; with COLO 205 colon it was 111%; in the assay on DU-145 prostate it was 110%; with K-562 leukemia it was 103%. Moreover, the growth is 105% in the assay with MALME-3M melanoma; 120% in the assay with MDA-MB-231 breast; 103% in the assay on SF-268 CNS; 99.7% in the assay with SF-295 CNS; 106% in the assay on SF-539 CNS; 66.3% in the assay on UACC-257 melanoma. Further, in the assay with M14 melanoma, the growth is 83.7%.

In the case of `COc1ccc(-c2nc(SC)nc(N3CCOCC3)c2C#N)cc1`, the growth is 98.6% with NCI-H23 lung; 95.4% in the assay with NCI-H226 lung; 102% with NCI-H322M lung; 88.5% in the assay with HOP-62 NSCLC; 109% in the assay with NCI-H460 lung; 71.2% with HOP-92 NSCLC. Moreover, the growth is 84% in the assay with NCI-H522 lung; 95.2% in the assay on A549/ATCC NSCLC; 76.8% in the assay on 786-0 renal; 99% with COLO 205 colon; 106% with DU-145 prostate; 97.5% in the assay on K-562 leukemia. Further, the growth is 102% in the assay on MALME-3M melanoma; 92.2% with MDA-MB-231 breast; 92.4% in the assay with SF-268 CNS; 98.8% in the assay with SF-295 CNS; 86.5% in the assay on SF-539 CNS; 112% in the assay with UACC-257 melanoma. Also, the growth with M14 melanoma is 111%.

On to `C#CCn1cc(C=C2C(=O)NC(=S)NC2=O)c2cc(Cl)ccc21`, for which the growth in the assay on NCI-H23 lung is -4.83% (active); with NCI-H226 lung, 61.6%; with NCI-H322M lung it was 80.3%; in the assay with HOP-62 NSCLC it was -5.32% (active); in the assay with NCI-H460 lung, 14.6%; in the assay with HOP-92 NSCLC, 48.4%. For the same compound, the growth is 51.1% with NCI-H522 lung; 98.3% with A549/ATCC NSCLC; -54.2% (active) with 786-0 renal; 33.2% in the assay with COLO 205 colon; 3.03% (active) with DU-145 prostate; 15% with K-562 leukemia. Further, the growth was 43.5% in the assay with MALME-3M melanoma; -26.1% (active) in the assay with MDA-MB-231 breast; 6.45% (active) in the assay with SF-268 CNS; 46.4% in the assay on SF-295 CNS; -57.2% (active) with SF-539 CNS; 61.7% in the assay with UACC-257 melanoma. Moreover, in the assay with M14 melanoma, the growth was 44.4%.

With `S=c1[nH]cccc1-c1nnc2n1Nc1nc3ccc(Cl)cc3cc1CS2`, the growth was 92% with NCI-H23 lung; 94.9% in the assay with NCI-H226 lung; 103% in the assay on NCI-H322M lung; 108% in the assay on HOP-62 NSCLC; 102% in the assay with NCI-H460 lung; 107% with HOP-92 NSCLC. Further, the growth was 82.6% in the assay with NCI-H522 lung; 107% with A549/ATCC NSCLC; 98.8% in the assay on 786-0 renal; 122% in the assay on COLO 205 colon; 117% in the assay on DU-145 prostate; 97.5% with K-562 leukemia. Besides, the growth with MALME-3M melanoma was 110%; in the assay with MDA-MB-231 breast, 89.9%; in the assay on SF-268 CNS it was 101%; in the assay with SF-295 CNS, 98.5%; in the assay with SF-539 CNS it was 97.7%; with UACC-257 melanoma it was 102%. The growth in the assay with M14 melanoma is 98.6%.

As for `COc1ccccc1/C=C1\Oc2cc(OCCCN3CCCC3)ccc2C1=O`, the growth in the assay on NCI-H23 lung was 83%; in the assay on NCI-H226 lung, 98.7%; in the assay with NCI-H322M lung it was 96.5%; in the assay on HOP-62 NSCLC, 88.5%; in the assay on NCI-H460 lung, 95.9%; in the assay with HOP-92 NSCLC, 63.1%. Also, the growth in the assay on NCI-H522 lung is 104%; in the assay with A549/ATCC NSCLC, 99.9%; with 786-0 renal, 94%; with COLO 205 colon, 96.4%; in the assay on DU-145 prostate, 98%; in the assay on K-562 leukemia it was 4.95% (active). Also, the growth with MALME-3M melanoma was 96.5%; in the assay with MDA-MB-231 breast it was 86.5%; with SF-268 CNS, 90.3%; in the assay with SF-295 CNS it was 99.2%; in the assay on SF-539 CNS, 76.4%; in the assay with UACC-257 melanoma, 109%. For the same compound, the growth in the assay on M14 melanoma is 100%.

In the case of `CCN(CC)CCCC(Nc1c2ccc(Cl)cc2nc2ccc(OC)cc12)c1ccc(Cl)cc1` (configuration not stated), the growth in the assay on NCI-H23 lung was 62.1%; in the assay with NCI-H226 lung, 37%; in the assay with NCI-H322M lung, -17.1% (active); in the assay with HOP-62 NSCLC, 25.4%; with NCI-H460 lung it was -69.2% (active); with HOP-92 NSCLC it was 7.29% (active). The growth with NCI-H522 lung was -68.7% (active); with A549/ATCC NSCLC, -42.5% (active); with 786-0 renal it was -84% (active); with COLO 205 colon it was -73.8% (active); with DU-145 prostate, 23.8%; in the assay with K-562 leukemia it was -58.2% (active). The growth with MALME-3M melanoma was -82.3% (active); with MDA-MB-231 breast, -59.1% (active); in the assay with SF-268 CNS, 14.2%; with SF-295 CNS, -85.7% (active); in the assay on SF-539 CNS it was -90.9% (active); in the assay on UACC-257 melanoma it was -86.7% (active). For the same compound, the growth in the assay with M14 melanoma is -89% (active).
